In ChEMBL document CHEMBL2218924, “A broad activity screen in support of a chemogenomic map for kinase signalling research and drug discovery” (Biochem J, 2013) one finds residual activity data, which are given here for one molecule.

For experiment [1], the target named is T1, Ephrin type-B receptor 1 (Homo sapiens) (UniProt P54762).
T1 sequence (whole entry): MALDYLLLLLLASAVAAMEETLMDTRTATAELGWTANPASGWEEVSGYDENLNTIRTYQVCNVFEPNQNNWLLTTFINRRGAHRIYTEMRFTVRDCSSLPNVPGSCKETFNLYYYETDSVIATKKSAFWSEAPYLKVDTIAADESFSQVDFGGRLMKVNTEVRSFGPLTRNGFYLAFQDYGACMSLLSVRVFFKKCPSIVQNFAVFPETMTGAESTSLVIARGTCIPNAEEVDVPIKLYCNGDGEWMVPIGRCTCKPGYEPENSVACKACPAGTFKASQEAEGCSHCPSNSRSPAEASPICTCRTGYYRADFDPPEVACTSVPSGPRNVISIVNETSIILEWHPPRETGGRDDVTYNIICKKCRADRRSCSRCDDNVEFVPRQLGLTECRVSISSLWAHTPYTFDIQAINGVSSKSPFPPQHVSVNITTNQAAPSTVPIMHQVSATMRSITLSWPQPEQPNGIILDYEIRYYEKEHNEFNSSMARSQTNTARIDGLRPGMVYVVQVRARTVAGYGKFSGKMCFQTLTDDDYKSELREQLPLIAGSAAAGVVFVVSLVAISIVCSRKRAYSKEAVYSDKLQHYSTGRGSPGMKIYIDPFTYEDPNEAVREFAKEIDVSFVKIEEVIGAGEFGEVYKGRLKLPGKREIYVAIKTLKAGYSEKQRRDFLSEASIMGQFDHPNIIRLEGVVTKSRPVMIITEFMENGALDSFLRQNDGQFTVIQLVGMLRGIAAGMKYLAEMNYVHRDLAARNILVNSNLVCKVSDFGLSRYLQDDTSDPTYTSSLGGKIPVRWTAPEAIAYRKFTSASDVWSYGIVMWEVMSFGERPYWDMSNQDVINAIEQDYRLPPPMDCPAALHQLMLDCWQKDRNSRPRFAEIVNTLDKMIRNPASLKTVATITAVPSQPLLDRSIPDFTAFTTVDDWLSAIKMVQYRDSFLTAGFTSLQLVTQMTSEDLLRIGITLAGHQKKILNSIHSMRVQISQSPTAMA
As to conditions: at 1 µM; call rule not given here.

Experiment [2] addresses T1, Ephrin type-B receptor 1 (Homo sapiens). As to conditions: at 10 µM.
For experiment [3], the target named is T2, Ephrin type-B receptor 2 (Homo sapiens) (UniProt P29323).
T2 sequence (whole entry): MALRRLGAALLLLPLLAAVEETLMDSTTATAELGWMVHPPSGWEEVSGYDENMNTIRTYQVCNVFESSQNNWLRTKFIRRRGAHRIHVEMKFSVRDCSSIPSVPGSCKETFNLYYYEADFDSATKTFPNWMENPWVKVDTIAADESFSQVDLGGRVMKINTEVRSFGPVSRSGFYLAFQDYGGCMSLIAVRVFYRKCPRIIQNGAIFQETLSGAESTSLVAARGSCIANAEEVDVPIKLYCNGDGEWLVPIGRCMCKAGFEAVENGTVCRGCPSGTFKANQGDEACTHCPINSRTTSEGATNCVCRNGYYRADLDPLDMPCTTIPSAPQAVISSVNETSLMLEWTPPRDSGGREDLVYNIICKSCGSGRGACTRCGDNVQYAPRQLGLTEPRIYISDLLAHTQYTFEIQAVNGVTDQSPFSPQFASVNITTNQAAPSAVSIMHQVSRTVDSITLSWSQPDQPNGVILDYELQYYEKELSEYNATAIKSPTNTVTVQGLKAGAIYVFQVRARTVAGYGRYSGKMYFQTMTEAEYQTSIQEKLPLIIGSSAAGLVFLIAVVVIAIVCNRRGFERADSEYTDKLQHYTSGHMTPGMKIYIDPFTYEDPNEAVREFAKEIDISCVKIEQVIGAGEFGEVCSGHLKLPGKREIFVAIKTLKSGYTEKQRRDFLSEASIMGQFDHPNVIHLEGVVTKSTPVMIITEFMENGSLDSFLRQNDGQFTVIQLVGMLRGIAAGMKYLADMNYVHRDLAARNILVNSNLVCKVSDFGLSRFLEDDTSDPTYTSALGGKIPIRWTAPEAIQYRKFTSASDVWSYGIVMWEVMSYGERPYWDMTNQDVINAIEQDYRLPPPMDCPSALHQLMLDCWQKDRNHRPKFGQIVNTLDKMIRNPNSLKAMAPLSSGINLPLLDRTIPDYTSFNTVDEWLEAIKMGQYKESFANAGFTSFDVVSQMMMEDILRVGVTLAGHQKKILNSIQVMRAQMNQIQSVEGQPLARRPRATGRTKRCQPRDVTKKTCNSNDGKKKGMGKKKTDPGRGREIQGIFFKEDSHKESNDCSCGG
As to conditions: at 1 µM.

Experiment [4] concerns the target T2, Ephrin type-B receptor 2 (Homo sapiens). As to conditions: at 10 µM.
The target in experiment [5] is T3, Ephrin type-B receptor 3 (Homo sapiens) (UniProt P54753).
T3 sequence (whole entry): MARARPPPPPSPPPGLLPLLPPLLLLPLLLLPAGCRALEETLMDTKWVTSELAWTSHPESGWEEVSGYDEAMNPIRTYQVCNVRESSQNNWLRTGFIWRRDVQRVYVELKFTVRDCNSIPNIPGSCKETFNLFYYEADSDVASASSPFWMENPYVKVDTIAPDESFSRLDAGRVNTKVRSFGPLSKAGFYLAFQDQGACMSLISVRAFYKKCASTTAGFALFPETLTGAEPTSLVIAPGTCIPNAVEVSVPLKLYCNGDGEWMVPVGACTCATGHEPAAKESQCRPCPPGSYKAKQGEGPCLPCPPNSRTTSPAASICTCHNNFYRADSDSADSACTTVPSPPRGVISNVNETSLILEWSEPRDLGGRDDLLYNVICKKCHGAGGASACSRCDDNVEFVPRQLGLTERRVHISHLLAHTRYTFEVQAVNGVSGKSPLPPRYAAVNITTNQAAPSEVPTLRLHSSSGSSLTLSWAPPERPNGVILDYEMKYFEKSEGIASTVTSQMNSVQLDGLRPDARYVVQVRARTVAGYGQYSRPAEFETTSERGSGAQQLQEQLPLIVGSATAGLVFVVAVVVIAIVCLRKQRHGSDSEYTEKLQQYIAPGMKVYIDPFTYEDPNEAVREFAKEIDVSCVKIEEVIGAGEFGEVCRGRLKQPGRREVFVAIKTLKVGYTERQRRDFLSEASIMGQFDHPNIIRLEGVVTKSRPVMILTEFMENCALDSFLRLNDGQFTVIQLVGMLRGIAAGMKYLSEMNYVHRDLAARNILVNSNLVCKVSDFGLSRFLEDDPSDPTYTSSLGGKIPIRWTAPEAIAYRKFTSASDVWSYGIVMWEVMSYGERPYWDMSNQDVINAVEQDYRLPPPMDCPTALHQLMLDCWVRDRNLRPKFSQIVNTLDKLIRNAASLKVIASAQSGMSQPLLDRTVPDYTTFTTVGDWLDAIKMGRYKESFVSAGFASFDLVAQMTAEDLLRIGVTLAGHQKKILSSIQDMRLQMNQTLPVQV
As to conditions: at 1 µM.

The target of experiment [6] is T3, Ephrin type-B receptor 3 (Homo sapiens). As to conditions: at 10 µM.
Experiment [7] deals with T4, Ephrin type-B receptor 4 (Homo sapiens) (UniProt P54760).
T4 sequence (whole entry): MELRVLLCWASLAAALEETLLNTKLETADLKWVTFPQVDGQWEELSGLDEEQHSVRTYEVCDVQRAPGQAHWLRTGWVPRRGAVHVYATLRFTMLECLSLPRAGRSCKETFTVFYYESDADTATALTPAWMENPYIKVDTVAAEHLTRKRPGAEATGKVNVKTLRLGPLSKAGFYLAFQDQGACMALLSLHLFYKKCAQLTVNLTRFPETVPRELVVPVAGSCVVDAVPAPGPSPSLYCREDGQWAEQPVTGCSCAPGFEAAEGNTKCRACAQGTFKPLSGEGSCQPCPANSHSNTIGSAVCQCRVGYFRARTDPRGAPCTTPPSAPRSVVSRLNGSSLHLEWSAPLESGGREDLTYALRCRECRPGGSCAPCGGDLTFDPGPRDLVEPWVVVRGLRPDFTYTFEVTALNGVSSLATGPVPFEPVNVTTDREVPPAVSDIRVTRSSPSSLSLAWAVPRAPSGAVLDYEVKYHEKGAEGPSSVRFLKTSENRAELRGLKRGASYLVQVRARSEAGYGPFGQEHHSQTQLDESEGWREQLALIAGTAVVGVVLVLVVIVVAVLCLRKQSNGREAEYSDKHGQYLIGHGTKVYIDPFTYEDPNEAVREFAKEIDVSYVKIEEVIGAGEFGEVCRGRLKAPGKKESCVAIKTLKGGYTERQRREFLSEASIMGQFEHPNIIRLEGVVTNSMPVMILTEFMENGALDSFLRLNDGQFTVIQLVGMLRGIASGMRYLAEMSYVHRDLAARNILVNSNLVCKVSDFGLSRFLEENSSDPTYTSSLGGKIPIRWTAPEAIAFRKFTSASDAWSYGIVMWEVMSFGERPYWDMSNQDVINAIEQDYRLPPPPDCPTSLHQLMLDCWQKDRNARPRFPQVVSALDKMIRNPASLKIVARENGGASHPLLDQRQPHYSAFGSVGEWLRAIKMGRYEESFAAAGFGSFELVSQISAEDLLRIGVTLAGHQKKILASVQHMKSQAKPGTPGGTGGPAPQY
As to conditions: at 1 µM.

Experiment [8] concerns the target T4, Ephrin type-B receptor 4 (Homo sapiens). As to conditions: at 10 µM.
In experiment [9] the target is Receptor tyrosine-protein kinase erbB-4 (Homo sapiens) (UniProt Q15303). As to conditions: at 1 µM.
Receptor tyrosine-protein kinase erbB-4 (Homo sapiens), sequence (Q15303 whole entry): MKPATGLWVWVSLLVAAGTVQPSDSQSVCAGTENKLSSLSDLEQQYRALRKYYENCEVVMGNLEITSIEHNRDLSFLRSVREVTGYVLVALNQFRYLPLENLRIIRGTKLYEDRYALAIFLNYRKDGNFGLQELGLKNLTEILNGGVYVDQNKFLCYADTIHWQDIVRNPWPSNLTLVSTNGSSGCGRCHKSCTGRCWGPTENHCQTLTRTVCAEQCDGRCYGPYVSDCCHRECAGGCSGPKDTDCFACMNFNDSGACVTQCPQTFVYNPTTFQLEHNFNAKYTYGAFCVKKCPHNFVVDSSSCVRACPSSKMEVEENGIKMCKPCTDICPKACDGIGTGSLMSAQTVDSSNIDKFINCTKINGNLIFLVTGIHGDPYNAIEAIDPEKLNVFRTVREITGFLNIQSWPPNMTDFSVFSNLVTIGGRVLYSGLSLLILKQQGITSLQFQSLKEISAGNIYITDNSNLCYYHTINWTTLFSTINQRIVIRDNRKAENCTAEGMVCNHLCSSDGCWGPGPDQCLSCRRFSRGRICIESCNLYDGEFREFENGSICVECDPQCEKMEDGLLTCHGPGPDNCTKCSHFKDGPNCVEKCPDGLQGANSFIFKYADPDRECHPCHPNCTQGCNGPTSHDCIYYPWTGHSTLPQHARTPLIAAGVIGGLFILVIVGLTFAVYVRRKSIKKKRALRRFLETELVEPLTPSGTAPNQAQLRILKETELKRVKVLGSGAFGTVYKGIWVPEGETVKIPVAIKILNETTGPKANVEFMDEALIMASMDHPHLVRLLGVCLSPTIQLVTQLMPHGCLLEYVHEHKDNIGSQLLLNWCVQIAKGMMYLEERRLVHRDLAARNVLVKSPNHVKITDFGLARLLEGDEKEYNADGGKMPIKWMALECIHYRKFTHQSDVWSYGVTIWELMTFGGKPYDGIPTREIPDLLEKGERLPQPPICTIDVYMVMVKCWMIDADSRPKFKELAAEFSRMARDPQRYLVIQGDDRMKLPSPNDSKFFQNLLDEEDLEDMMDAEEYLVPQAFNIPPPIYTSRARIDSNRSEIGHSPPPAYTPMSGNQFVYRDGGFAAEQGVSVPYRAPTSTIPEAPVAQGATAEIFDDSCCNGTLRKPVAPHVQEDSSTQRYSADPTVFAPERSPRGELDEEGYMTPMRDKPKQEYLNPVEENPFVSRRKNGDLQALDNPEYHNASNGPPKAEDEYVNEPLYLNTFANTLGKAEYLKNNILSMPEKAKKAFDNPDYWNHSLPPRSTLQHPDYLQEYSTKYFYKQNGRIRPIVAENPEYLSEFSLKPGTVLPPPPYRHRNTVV

As a reminder, the residual activity is the signal under treatment as a percentage of the control signal. As to `c1ccc2c(-c3ccncc3)c[nH]c2c1`, the residual activity in [1] was 108%; in experiment [2], 110%; in experiment [3] it was 108%; in experiment [4] it was 111%; in experiment [5], 106% (inactive); in [6], 112%. Also, the residual activity in [7] was 111%; in experiment [8] it was 108%; in experiment [9] it was 88%.
